Compound activity: PubChem BioAssay, several laboratories
BoNT A protease = BoNT A light chain protease inhibition. multiplex microsphere protease substrate cleavage, flow cytometry. inhibition, % at 10 µM. actives 0.17% (n = 360,000). AID 588499
Bead autofluor = flagged as autofluorescent in microsphere protease counterscreen; actives 3.1% (n = 360,000); AID 624483; fluorescence intensity (no concentration beside the values); compound autofluorescence counterscreen, microsphere flow cytometry; hits give high values; in the data active means fluorescence intensity above about 16000; inconclusive means no clear call, values can overlap the other calls
3CLpro inhibitor = SARS-CoV 3CLpro protease inhibition | inhibition, % at 6 µM | actives 0.14% (n = 290,000) | recombinant SARS-CoV 3CLpro, quenched FRET peptide cleavage | P0C6X7; in the data active means inhibition above about 12%
BoNT F protease = inhibitors of Botulinum neurotoxin F light chain protease. inhibition, % at 10 µM. Multiplex microsphere protease cleavage assay, flow cytometry. actives 0.22% (n = 360,000); in the data active means inhibition above about 35%, passing the limit was not always enough; inconclusive means no clear call, values can overlap the other calls
Anthrax LF prot = blocks Bacillus anthracis lethal factor protease; P15917; multiplex microsphere protease cleavage assay, LF; inhibition, % at 10 µM; actives 0.12% (n = 360,000)
Hits are given with their value; – = inactive; ? = inconclusive; · = not tested or not shown. Shown are actives, neighbours in structure and some others; about 3.5% of the full set was active somewhere. Unless noted, no stated cut-off is given here; in the data, active means inhibition above about 30%; inconclusive means no clear call, values can overlap the other calls; inactive means below that.

SMILES | BoNT A protease | Bead autofluor | 3CLpro inhibitor | BoNT F protease | Anthrax LF prot
CC(=O)Nc1cccc(C(=O)Nc2cccc3ncccc23)c1 | – | – | – | – | –
Cc1ccc(S(=O)(=O)C2(C(=O)N3CCCCCC3)CC2)cc1 | ? | 16721 | – | – | –
Cc1ccc(S(=O)(=O)N2CCC(C(=O)N[C@@H](C)C(=O)NCC3CCCO3)CC2)cc1 (some centres undefined) | – | – | – | – | –
CCCc1cc(=O)[nH]c(SCc2nc3ccccc3s2)n1 | – | 19993 | – | – | –
Cc1nn(CCC(=O)NNC(=S)Nc2cccc(Cl)c2)c(C)c1[N+](=O)[O-] | – | 20563 | – | – | –
CCCCCNC(=O)CN(c1ccc2c(c1)OCO2)S(C)(=O)=O | – | 20699 | – | – | –
CC(C)NC(=O)c1ccc2c(c1)N(CC(=O)N1CCOCC1)C(=O)C(C)(C)O2 | – | 22372 | – | – | –
Nc1c(-c2ccccc2)cnn1-c1cccc([N+](=O)[O-])c1 | – | 17591 | – | – | –
Cc1ccc(CNC(=O)C2CCCN(Cc3cnn(-c4ccccc4)c3-n3cccc3)C2)cc1 (centres undefined) | ? | 21776 | – | – | –
Cn1c(-c2ccc3c(c2)OCO3)cnc1N | – | 19330 | – | – | –
CCOC(=O)[C@]12Cc3cc(Cl)ccc3[C@H]1N(C)C(=O)c1cc(OC)ccc12 | – | – | · | – | –
Cc1ccc(C(C(=O)NC2CCCCC2)N(Cc2ccccc2)C(=O)Cc2c[nH]c3ccccc23)o1 (centres undefined) | – | – | – | – | –
O=C(O)CCN1C(=O)/C(=C/c2ccc(-c3nc4ccccc4s3)o2)SC1=S | – | – | – | – | –
NS(=O)(=O)c1cccc(NC(=O)COC(=O)C2CCN(S(=O)(=O)c3cccs3)CC2)c1 | – | – | – | – | –
O=C(c1ccc(OC2CCN(CCc3ccccc3)CC2)cc1)N1CCCCC1CCCO (centres undefined) | – | – | – | – | –
Clc1ccc(-c2noc(COc3ccccc3)n2)cc1 | – | 22341 | – | – | –
CC1CC(C)CN(C(C(=O)NC2CCCCC2)c2cc3ccccc3o2)C1 (centres undefined) | – | – | · | – | –
Cc1ccc(SCCNC(=O)CN(c2ccc3c(c2)OCO3)S(C)(=O)=O)cc1 | – | – | – | – | –
O=c1c2ccccc2ncn1CCCOc1ccccc1[N+](=O)[O-] | – | 20774 | – | – | –
CN(C)c1nc(NS(=O)(=O)c2ccc(Cl)cc2)nc(N(C)C)n1 | – | 16435 | – | – | –
CCn1c(NC(=O)c2ccc(F)cc2)c2ccccc2nc1=O | – | 19832 | – | – | –
N#Cc1c(N)sc2c1CCCCCC2 | – | 24025 | – | – | –
COC(=O)c1ccc(C(=O)OC)nc1 | – | – | – | 35 | –
Cc1cc(Cl)c(S(=O)(=O)Nc2ccc3c(c2)OCO3)cc1OCC(=O)NC1CCCCC1 | – | 25458 | – | – | –
N#CC(=C(O)COC(=O)c1ccc2c(c1)OCCO2)c1nc2ccccc2[nH]1 | – | – | · | – | –
SMILES | BoNT A protease | Bead autofluor | 3CLpro inhibitor | BoNT F protease | Anthrax LF prot
O=[N+]([O-])c1ccccc1OCCCN1CCOCC1 | – | 23944 | – | – | –
O=C(NC1CCCC1)C1CCN(C(=O)NCc2ccccc2)CC1 | – | – | – | – | –
COc1ccc(S(=O)(=O)N2CCCOC2CNC(=O)C(=O)NCCCn2ccnc2)cc1OC (centres undefined) | – | – | – | – | –
COc1ccccc1OCc1cc(C(=O)N2CC3C[C@@H]4CC2C[C@H](C3)C4)no1 | – | – | – | – | –
CC(C)NS(=O)(=O)c1ccc(OCC(=O)N2CCN(c3ccccc3)CC2)cc1 | – | – | – | – | –
C#CCOCCOCCOCCNc1nc(N2CCN(C(=O)Cn3cc(CCCCN)nn3)CC2)nc(N2CCN(C(=O)[C@H](Cc3ccc(O)cc3)n3cc(CCO)nn3)CC2)n1 | – | – | · | – | –
O=C(c1ccc(Cl)cc1)c1oc2ccccc2c1CS(=O)c1ccc(Cl)cc1 (centres undefined) | ? | 22309 | – | – | –
COc1cccc(OC)c1-c1cnc(NC(C)=O)cn1 | – | – | · | – | –
CC(NC(=O)COc1ccccc1-c1ccccc1)c1ccccc1 (centres undefined) | – | – | – | – | –
O=C(Nc1ccccc1-c1nc2ccccc2s1)c1ccc(Br)o1 | – | 23088 | – | – | –
Cc1ccc(-n2ncc(C(=O)N3CCN(C(=O)c4ccco4)CC3)c2C2CCN(C(=O)OC(C)(C)C)CC2)cc1C | ? | ? | – | ? | ?
CC(C)NC(=O)c1ccc2c(c1)N(CC(=O)N1CCCC1)C(=O)C(C)(C)O2 | – | – | – | ? | –
COc1ccc(-c2csc(N(C)C(=O)c3cccs3)n2)cc1 | – | – | – | – | –
CCn1cc(C=C2C(=O)c3ccccc3C2=O)c2ccccc21 | 70 | – | – | – | 34
CCOc1ccc(-c2noc(-c3csc([C@@H]4O[C@H](CO)[C@H](O)[C@H](O)[C@H]4O)n3)n2)cc1 | – | – | · | – | –
O=C(Nc1ccc2ccccc2c1)c1ccc(NS(=O)(=O)c2ccc(Br)s2)cc1 | – | – | – | – | –
O=C(O)c1cccc(C(=O)Cc2ccccc2)c1 | – | – | – | – | –
COc1cccc(=O)c2c(C)n(-c3cc(C)cc(C)c3)c(C)c12 | – | 20048 | – | – | –
C/C(=C1/SC(N2CC(C)OC(C)C2)=NC1=O)c1ccccc1 (centres undefined) | – | 19965 | – | – | –
CC(Nc1cc(N2CCN(C(=O)C(C)(C)C)CC2)ccc1[N+](=O)[O-])c1ccccc1 (centres undefined) | – | 23558 | – | – | –
COc1cccc(-c2nn3c(-c4ccco4)nnc3s2)c1 | – | – | · | – | –
CN(C)c1ccc(C(=O)C=Cc2ccc([N+](=O)[O-])cc2)cc1 | – | – | · | – | –
CCn1c(CCNC(=O)c2ccc(OC)cc2)nnc1SCC(=O)Nc1ccccc1F | – | – | – | – | –
C#CCN(C)CC/C=C1\c2ccccc2CSc2ccccc21 | – | – | – | – | –
COc1ccc(CNc2oc(-c3cccc4ccccc34)nc2C#N)cc1 | – | 19935 | – | – | –
SMILES | BoNT A protease | Bead autofluor | 3CLpro inhibitor | BoNT F protease | Anthrax LF prot
Cn1c(=O)[nH]c(=O)c2c1nc(N1CCCCCC1)n2CCSc1nc2ccccc2o1 | – | – | – | – | –
COC(=O)c1ccc(C(=O)OC)c(NC(=O)c2cnc3n(c2=O)CCS3)c1 | ? | 16274 | – | – | –
O=C(NNC(=O)C1COc2ccccc2O1)c1ccccc1 (centres undefined) | – | 22774 | – | – | –
Cc1ccc2[nH]c(=O)c3cc(C(=O)NCCC(C)C)sc3c2c1 | – | – | – | 41.4 | –
CCOc1ccccc1NC(=O)c1cc(Cl)ccc1NC(=O)c1ccco1 | – | 17027 | – | – | –
Cc1ccc(-n2ncc(C(=O)N3CCc4ccccc4C3)c2NC(=O)c2ccco2)cc1C | – | 23443 | – | – | –
O=C(Nc1ccccc1)c1ccc2nc(-c3ccco3)c(-c3ccco3)nc2c1 | ? | 19000 | – | – | –
Cc1ccc(C(=O)Nc2sc3c(c2C(=O)NCc2ccco2)CCCC3)cc1 | – | – | – | – | –
CCOC(=O)c1cnn2c(C(F)(F)F)cc(-c3cn(C)nc3C)nc12 | – | – | – | – | –
Cc1ccc(CCN2CC(C(=O)NCCCOC(C)C)CC2=O)cc1 (centres undefined) | – | 21642 | – | – | –
Cc1ccc(S(=O)(=O)NCCCCCC(=O)N(C)C)cc1 | – | 19200 | – | – | –
CN(C)c1nc(N/N=C\c2ccc(Cl)c([N+](=O)[O-])c2)nc(Nc2ccc(F)cc2)n1 | – | – | – | – | –
CCc1ccc(C(=O)COC(=O)c2ccc(-c3nnc(-c4ccccc4)o3)cc2)cc1 | – | 24076 | – | – | –
CCN1CCN(S(=O)(=O)c2cc(OC)ccc2OC)CC1 | – | 24223 | – | – | –
COc1ccc(NC(=O)CSc2nnc(-c3ccccn3)n2N)cc1 | 34 | – | – | 35 | –
O=C(CNC(=O)c1ccccc1F)OCCCOC(=O)CNC(=O)c1ccccc1F | – | 30957 | · | – | –
